Test results reported in PubChem BioAssay (NCI).
About 83,000 compounds went through this panel and 20% of them were active in at least one assay; those are over-represented in the sample as a whole.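 Results are percent growth after 48 hours of single-concentration exposure. 100 means growth as in untreated cells, lower positive values show inhibition; negative values down to -100 show cell death.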 Unmarked numbers belong to inactive results. Active and inactive are the calls of the source. Rule for the calls: active = growth percent below 10; inactive = the rest.

Tests used:
Experiment in all cases: NCI-60 one-dose screen, 48 h (100 = growth as untreated, 0 = no growth, -100 = all killed)
Conditions in all cases: 10 µM unless noted
NCI-H23 lung = system: NCI-H23 lung
NCI-H226 lung = system: NCI-H226 lung
NCI-H322M lung = system: NCI-H322M lung
HOP-62 NSCLC = system: HOP-62 NSCLC
NCI-H460 lung = system: NCI-H460 lung
HOP-92 NSCLC = system: HOP-92 NSCLC
NCI-H522 lung = system: NCI-H522 lung
A549/ATCC NSCLC = system: A549/ATCC NSCLC
786-0 renal = system: 786-0 renal
COLO 205 colon = system: COLO 205 colon
DU-145 prostate = system: DU-145 prostate
MALME-3M melanoma = system: MALME-3M melanoma
MDA-MB-231 breast = system: MDA-MB-231 breast
RXF 393 renal = system: RXF 393 renal
SF-268 CNS = system: SF-268 CNS
SF-295 CNS = system: SF-295 CNS
SF-539 CNS = system: SF-539 CNS
UACC-257 melanoma = system: UACC-257 melanoma
M14 melanoma = system: M14 melanoma
K-562 leukemia = system: K-562 leukemia

Row | SMILES | growth (NCI-H23 lung) | growth (NCI-H226 lung) | growth (NCI-H322M lung) | growth (HOP-62 NSCLC) | growth (NCI-H460 lung) | growth (HOP-92 NSCLC) | growth (NCI-H522 lung) | growth (A549/ATCC NSCLC) | growth (786-0 renal) | growth (COLO 205 colon) | growth (DU-145 prostate) | growth (MALME-3M melanoma) | growth (MDA-MB-231 breast) | growth (RXF 393 renal) | growth (SF-268 CNS) | growth (SF-295 CNS) | growth (SF-539 CNS) | growth (UACC-257 melanoma) | growth (M14 melanoma) | growth (K-562 leukemia)
1 | Cc1ccc(CSC(=N)N)cc1C | 108% | 104% | 111% | 110% | 109% | 67.4% | 101% | 103% | 103% | 107% | 108% | 111% | 99.2% | 103% | 104% | 111% | 114% | 119% | 105% | 
2 | C=CCSc1n[nH]c(-c2cccs2)n1 | 104% | 99.4% | 110% | 94.3% | 107% | 94.7% | 92% | 98.8% | 95.9% | 137% | 121% | 110% | 121% |  | 111% | 106% | 98.3% | 76.4% | 104% | 85.6%
3 | COc1cc(Nc2ncccc2C(=O)NCc2cn(Cc3cccc(Oc4ccccc4)c3)nn2)cc(OC)c1 | 66.2% | 91.7% | 65.2% | 56.6% | 20.2% | 108% | 5.73% (active) | 38.6% | 51% | 38.3% | 68.9% | 56.1% | 26.3% | 64.2% | 47.2% | 28.3% | 38.5% | 74% |  | 
4 | Cc1[nH]c2ccc(F)cc2c1CCNC(=O)C1CCN(C(=O)c2ccccc2)C1 (configuration not stated) | 88.6% [25 µM] | 90.2% [25 µM] | 61.8% [25 µM] | 93.3% [25 µM] | 101% [25 µM] | -0.166% [25 µM] (active) | 95.1% [25 µM] | 97.8% [25 µM] | 89.9% [25 µM] | 101% [25 µM] | 87.6% [25 µM] | 73.3% [25 µM] | 82% [25 µM] |  | 85.1% [25 µM] | 96.4% [25 µM] | 83% [25 µM] | 99.6% [25 µM] | 98.8% [25 µM] | 91.9% [25 µM]
5 | O=C(/C=C/c1ccccc1)c1cccc(O)c1 | 96.7% | 109% | 113% | 103% | 110% | 82.8% | 116% | 86% | 94.2% | 107% | 56.4% | 101% |  | 107% | 85% | 96.8% |  | 99.5% | 68.1% | 51.3%
6 | Cc1ccc(-c2nc(C(Cl)Cl)n3nc(-c4ccccc4)cc3n2)cc1 | 47.3% | 88% | 83.3% | 3.61% (active) | 15.5% | -8.47% (active) | 100% | 12% | 17.8% | 6.05% (active) | -9.74% (active) | 74.7% | 11.5% |  | 8.85% (active) | 66.2% | 29.8% | 94.1% | 95.7% | 21.2%
7 | O=C(O)Cc1cccc(=O)c(O)c1C(=O)O | 108% | 111% | 129% | 103% | 124% | 103% | 106% | 104% | 100% | 108% | 117% | 92.5% | 110% | 112% | 107% | 117% | 110% | 103% | 102% | 
8 | N=C(N)c1ccc(-c2ccc(-c3cncc4ccccc34)s2)cc1F | -67.9% (active) | -64% (active) | -67.6% (active) | -83.3% (active) | -72.4% (active) | -87.1% (active) | -90.5% (active) | -76.8% (active) | -91.2% (active) | -85.6% (active) | -91% (active) | -81% (active) | -85.2% (active) |  | -74.4% (active) | -95.1% (active) | -97.7% (active) | 111% | 96.3% | -50.6% (active)
9 | Cc1[nH]c2ccc(F)cc2c1CCNC(=O)C1CCN(C(=O)c2ccccc2)CC1 | 99.3% [25 µM] | 83.7% [25 µM] | 86.3% [25 µM] | 84.6% [25 µM] | 101% [25 µM] | 4.45% [25 µM] (active) | 89.3% [25 µM] | 96.6% [25 µM] | 88.9% [25 µM] | 90.9% [25 µM] | 82.9% [25 µM] | 75.6% [25 µM] | 79.4% [25 µM] |  | 79.5% [25 µM] | 96.1% [25 µM] | 86.4% [25 µM] | 98.3% [25 µM] | 98.3% [25 µM] | 90.4% [25 µM]
10 | Cc1ccc(NS(=O)(=O)c2cc(C)ccc2C)cc1 | 59.2% | 79.1% | 88.7% | 49.3% | 14.4% | 39.6% | 11.5% | 33.5% | 61% | 32.8% | 57.9% | 54.1% | 57.4% | 47.6% | 53.7% | 30.7% | 45.4% | 73% | 8.87% (active) | 
11 | CC(=O)Nc1nc(N)nc(NC(C)=O)c1N=O | 95.3% | 105% | 140% | 106% | 123% | 108% | 101% | 107% | 106% | 116% | 107% |  | 114% | 135% | 98.7% |  | 105% | 113% | 104% | 124%
12 | COc1ccc(-c2ccc(C)n2-c2ccc(-c3nc4cc(Cl)ccc4s3)cc2)cc1 | 83.4% | 78.7% | 103% | 102% | 99.7% | 133% | 98.8% | 95.5% | 106% | 95.9% | 112% | 102% | 85.8% | 114% | 111% | 96.6% | 109% | 107% | 107% | 
13 | CN1C=CN(Cc2ccc(-c3ccccn3)nc2)[CH-]1.CN1C=CN(Cc2ccc(-c3ccccn3)nc2)[CH-]1.[Au+3] | 36.3% | 66.7% | -3% (active) | 61.6% | 21.3% | 66.6% | 34.2% | 45.2% | 52.8% | 28.4% |  | 21.5% | 28.1% | 19.5% | 44.1% | 17.3% | 17.4% | 2.13% (active) | 35.6% | 21.9%
14 | Cc1cccc(/C=N/Nc2cc(C)c3cccc(C)c3n2)n1 | 94.3% | 86.9% | 100% | 110% | 92.9% | 75.5% | 87% | 87.8% | 107% | 96.2% | 101% |  | 90.4% | 98.2% | 101% |  | 88% | 80% | 98.4% | 69.8%
15 | Cc1c(C(=N)C(C#N)C#N)c(=N)oc2c1ccc1ccccc12 | 73.2% | 95% | 89.9% | 93.6% | 97.4% | 73.1% | -3.19% (active) | 92.8% | 94% | 115% | 103% | 111% | 97.9% |  | 88.4% | 96.5% | 94.1% | 60.6% | 88% | 72.8%
16 | COc1ccc(/C(C#N)=C/c2cc(OC)c(OC)c(OC)c2)cc1 | 62.3% | 70.6% | 59.7% | 46.7% | 16.9% | 31.6% | 15.8% | 32.5% | 51.2% | 24.3% | 82.7% |  | 58.1% | 56.7% | 61.9% |  | 23.1% | 52.8% | 17.2% | 19%
17 | O=S1(=O)CCC(N(/N=C/c2ccco2)c2ccccc2)C1 (configuration not stated) | 102% | 104% | 102% | 104% | 107% | 96.5% | 95.5% | 97.9% | 103% | 117% | 111% |  | 112% | 109% | 102% |  | 98.1% | 95.1% | 100% | 123%
